# According to the supplement of paper PMC8728848:
# Only a selection was taken, and the strongest signals are over-represented in it overall.
# B1: TbCVNHOa (Tuber borchii), Q5MK11 (protein)
# chain: MSYADSSRNAVLTNGGRTLRAECRNADGNWVTSELDLDTCIGNPNGFLGWGMQNFSHSSEDIKLEEGGRKLTCRPKTVDGGFRERQGIDLNRIQNVNGRLVFQ
# What was measured:
# Test in all cases: glycan array binding signal (z-score within array); higher = stronger binding
# Conditions in all cases: glycan notation: IUPAC condensed, linker removed
# [1] = biological target: Fuc(a1-2)Gal(b1-3)GlcNAc(b1-3)Gal(b1-4)Glc
# Method in brief: (§1)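 Columns mapping to the same glycan were averaged after glycan names were converted to IUPAC-condensed notation. The data come from 3228 arrays in the Consortium for Functional Glycomics database, limited to those with an available protein sequence. Binding is reported as a within-array Z-score averaged across arrays of one protein sequence and across linkers.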
# [2] = biological target: Fuc(a1-2)Gal(b1-4)GlcNAc(b1-2)Man(a1-6)[Gal(b1-4)GlcNAc(b1-2)Man(a1-3)]Man(b1-4)GlcNAc(b1-4)GlcNAc
# Method in brief: as §1
# [3] = biological target: Fuc(a1-2)Gal(b1-4)GlcNAc(b1-3)Gal(b1-4)GlcNAc(b1-3)Gal(b1-4)GlcNAc
# Method in brief: as §1
# [4] = biological target: Fuc(a1-2)Gal(b1-4)GlcNAc6S
# Method in brief: as §1
# [5] = biological target: Fuc(a1-2)Gal6S(b1-4)GlcNAc
# Method in brief: as §1
# [6] = biological target: Fuc(a1-3)[Gal(b1-4)]GlcNAc
# Method in brief: as §1
# [7] = biological target: Gal(a1-3)Gal(b1-4)Glc
# Method in brief: as §1
# [8] = biological target: Gal(b1-3)GalNAc
# Method in brief: as §1
# [9] = biological target: Gal(b1-3)GlcNAc(b1-3)Gal(b1-4)Glc
# Method in brief: as §1
# [10] = biological target: Gal(b1-4)GlcNAc(b1-3)Gal(b1-4)Glc
# Method in brief: as §1
# [11] = biological target: GlcA(b1-3)Gal
# Method in brief: as §1
# [12] = biological target: GlcNAc(b1-3)[GlcNAc(b1-6)]Gal(b1-4)GlcNAc
# Method in brief: as §1
# [13] = biological target: GlcNAc(b1-4)GlcNAc(b1-4)GlcNAc(b1-4)GlcNAc(b1-4)GlcNAc(b1-4)GlcNAc
# Method in brief: as §1
# [14] = biological target: Man(a1-2)Man(a1-2)Man(a1-3)Man
# Method in brief: as §1
# [15] = biological target: Man(a1-3)[Man(a1-6)]Man
# Method in brief: as §1
# [16] = biological target: Man(b1-4)GlcNAc
# Method in brief: as §1
# [17] = biological target: Neu5Ac(a2-3)Gal(b1-4)[Fuc(a1-3)]GlcNAc(b1-6)[Gal(b1-3)]GalNAc
# Method in brief: as §1
# [18] = biological target: Neu5Ac(a2-6)Gal(b1-4)GlcNAc(b1-2)Man(a1-6)[GlcNAc(b1-2)Man(a1-3)]Man(b1-4)GlcNAc(b1-4)GlcNAc
# Method in brief: as §1
binder,measurement,setting,value
B1,glycan array binding signal (z-score),[1],1.94
same,glycan array binding signal (z-score),[2],-0.642
same,glycan array binding signal (z-score),[3],-0.116
same,glycan array binding signal (z-score),[4],0.067
same,glycan array binding signal (z-score),[5],0.327
same,glycan array binding signal (z-score),[6],-0.024
same,glycan array binding signal (z-score),[7],1.45
same,glycan array binding signal (z-score),[8],-0.24
same,glycan array binding signal (z-score),[9],2.76
same,glycan array binding signal (z-score),[10],1.38
same,glycan array binding signal (z-score),[11],-0.018
same,glycan array binding signal (z-score),[12],0.219
same,glycan array binding signal (z-score),[13],-0.762
same,glycan array binding signal (z-score),[14],5.14
same,glycan array binding signal (z-score),[15],-0.273
same,glycan array binding signal (z-score),[16],-0.533
same,glycan array binding signal (z-score),[17],0.487
same,glycan array binding signal (z-score),[18],-0.034
